# Experimental data from PubChem BioAssay.
# Several values for one entry are separate records, joined by “and”; a condition that tells them apart may be missing. Equal entries are not always repeated. Activity calls are given as the source filed them. Unless noted, how the calls were made is not given here.
# Assays:
# [1] = Cy5 fluorescence interference with SSB-bound oligo, artefact control for HCV NS3 helicase inhibitor project, biochemical, NIH Clinical Collection, E. coli SSB (AID 743268)
# [2] = system: Hepatitis C virus NS3 helicase; test: HCV NS3 helicase inhibitors, primary screen, biochemical, fluorescence polarization, NIH Clinical Collection (AID 743270); conditions: NS3 helicase binding to Cy5-dT15 DNA, stronger effect = higher value, concentration not given here
# [3] = target: Single-stranded DNA-binding protein (Escherichia coli (strain K12)) (UniProt P0AGE0); test: E. coli SSB displacement from DNA, counter-screen for HCV NS3 helicase inhibitor project, biochemical, fluorescence polarization, NIH Clinical Collection (AID 743271; in the data active means inhibition above about 28%); conditions: stronger effect = higher value, concentration not given here
# [4] = fluorescence interference in NS3h assay format, artefact control for HCV NS3 helicase inhibitor project, biochemical, NIH Clinical Collection (AID 743272); conditions: fluorescence interference counterscreen, stronger effect = lower value;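 further: HCV NS3 helicase with a Cy5 labelled single stranded DNA probe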
# [5] = system: Neuropilin-2 / VEGF-C interaction (human); test: inhibitors of NRP2–VEGF-C binding, biochemical, microplate binding format, z-score (AID 743281); conditions: microplate NRP2/VEGF-C binding assay; stronger effect = lower value
# [6] = modulation of C. elegans fzo-1 (AID 1259413);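 further: fzo-1 mutant C. elegans worms in liquid wells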; conditions: C. elegans fzo-1 modulator screen, mean read-out; stronger effect = higher value
# [7] = survival rescue of mitochondrial mutant cells in low glucose, primary screen, MELAS cybrids, Rieske KO mouse fibroblasts, CellTiter-Glo (AID 1508586;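 active means mean z-score across replicates of 1.96 or higher in either the MELAS or the Rieske mutant cell line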;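 further: z relative to plate mean and SD of compound and empty wells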)
# [8] = viability rescue of complex I mutant cybrids, primary screen, cell-based, galactose medium, ATP luminescence (AID 1645843;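 active means z-score of at least 1.8 in each of two replicates, scored against plate mean and spread of sample wells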;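 further: positive z means more ATP and so rescue of galactose-driven cybrid death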); conditions: complex I mutant cybrid cells, 72 h, stronger effect = higher value
# [9] = liver-stage malaria parasite growth inhibition, primary screen, cell-based, HepG2, luciferase luminescence, HepG2 viability (AID 624349; in the data active means parasite load remaining mostly below about 12%, no sharp cut-off; inactive means mostly above about 10%;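 further: 100% = mean of DMSO negative control wells on the same plate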); conditions: P. berghei liver stage in HepG2, luciferase luminescence, concentration not given here; parasite load remaining: stronger effect = lower value; viability: measured here: HepG2 viability without parasites
# [10] = sensitizers of A549 cells to miR-34 induction, primary screen, imaging, A549 dox-inducible miR-34, nuclei and caspase counts (AID 1347080;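 active means compounds whose cell count with miR-34 switched on is under 0.7 times the count with it off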); conditions: A549 miR-34 inducible, Hoechst nuclei count, 48 h
# [11] = MELAS cybrid survival, CellTiter-Glo 48 h, stronger effect = higher value
# [12] = Rieske KO mouse fibroblast survival, CellTiter-Glo 72 h
# [13] = stronger effect = lower value, cell number ratio, induced over uninduced
# [14] = measured here: relative caspase fold change +Dox/-Dox
# [15] = measured here: total cells with miR-34 induction, stronger effect = lower value
# [16] = measured here: total cells without miR-34 induction
structure (smiles),measurement,setting,value
CC(C)N=c1cc2n(-c3ccc(Cl)cc3)c3ccccc3nc-2cc1Nc1ccc(Cl)cc1,fluorescence ratio,[1],0.94 (inactive)
same,inhibition,[2],8.52% (inactive)
same,inhibition,[3],6.69% (inactive)
same,fluorescence ratio,[4],0.96 (inactive)
same,z-score,[5],1.38 (inactive)
same,mean signal,[6],220 (inactive)
same,z-score,[7]; [11],-0.332 (inactive) and -3.07 (inactive)
same,z-score,[7]; [12],0.691 and -0.422
same,z-score,[8],-1.15 (inactive)
Cc1sc(N)c(C(=O)c2cccc(C(F)(F)F)c2)c1C,parasite load remaining,[9],28.2% (inactive)
same,viability,[9],69.8%
same,fluorescence ratio,[1],0.94 (inactive)
same,inhibition,[2],-3.71% (inactive)
same,inhibition,[3],-1.97% (inactive)
same,fluorescence ratio,[4],0.97 (inactive)
same,z-score,[5],0.715 (inactive)
same,mean signal,[6],276 (inactive)
same,fold change,[10]; [13],0.904 (inactive) and 0.931 (inactive)
same,fold change,[10]; [14],0.769 and 0.712
same,cell count,[10]; [15],8250 and 8560
same,cell count,[10]; [16],9130 and 9190
same,z-score,[8],1.27 (inactive) and 1.38 (inactive)
CO/N=C(/C(=O)N[C@@H]1C(=O)N2C(C(=O)O)=C(COC(N)=O)CS[C@H]12)c1ccco1,mean signal,[6],235 (inactive)
Cc1c(O)c(=O)ccn1C,parasite load remaining,[9],103% (inactive)
same,viability,[9],77.2%
same,fluorescence ratio,[1],0.96 (inactive)
same,inhibition,[2],1.98% (inactive)
same,inhibition,[3],6.83% (inactive)
same,fluorescence ratio,[4],0.92 (inactive)
same,z-score,[5],-1.2 (inactive)
same,mean signal,[6],235 (inactive)
same,fold change,[10]; [13],0.87 (inactive) and 0.909 (inactive)
same,fold change,[10]; [14],0.877 and 1.84
same,cell count,[10]; [15],8280 and 9190
same,cell count,[10]; [16],9520 and 10100
same,z-score,[8],0.65 (inactive)
CC(=O)OC1C([N+]2(C)CCCCC2)C[C@H]2C3CC[C@H]4C[C@H](OC(C)=O)C([N+]5(C)CCCCC5)CC4(C)[C@H]3CCC12C (stereo partly specified),parasite load remaining,[9],86.3% (inactive)
same,viability,[9],68.8%
same,fluorescence ratio,[1],0.94 (inactive)
same,inhibition,[2],-0.4% (inactive)
same,inhibition,[3],11.4% (inactive)
same,fluorescence ratio,[4],0.71 (active)
same,outcome,[5],inactive
same,mean signal,[6],283 (inactive)
CS(=O)(=O)c1ccc(-c2cc(Br)sc2-c2ccc(F)cc2)cc1,parasite load remaining,[9],10.4% (inactive)
same,viability,[9],69.4%
same,fluorescence ratio,[1],0.96 (inactive)
same,inhibition,[2],5.02% (inactive)
same,inhibition,[3],4.33% (inactive)
same,fluorescence ratio,[4],0.95 (inactive)
same,z-score,[5],-0.424 (inactive)
same,mean signal,[6],233 (inactive)
same,fold change,[10]; [13],0.877 (inactive) and 0.852 (inactive) and 0.867 (inactive)
same,fold change,[10]; [14],1.92 and 0.768 and 0.919
same,cell count,[10]; [15],8710 and 4800 and 6290
same,cell count,[10]; [16],9930 and 5630 and 7260
same,z-score,[8],-0.985 (inactive) and -0.57 (inactive)
CO[C@H]1C=CO[C@@]2(C)Oc3c(C)c(O)c4c(O)c(c5c(c4c3C2=O)NC2(CCN(CC(C)C)CC2)N=5)=NC(=O)/C(C)=C\C=C/[C@H](C)[C@H](O)[C@@H](C)[C@@H](O)[C@@H](C)[C@H](OC(C)=O)[C@@H]1C,mean signal,[6],242 (inactive)
CCCCC[C@H](O)/C=C/[C@H]1[C@H](O)CC(=O)[C@@H]1CCCCCCC(=O)O,parasite load remaining,[9],87.1% (inactive) and 65% (inactive) and 24% (inactive)
same,viability,[9],70.2% and 67.7% and 65.5%
same,fluorescence ratio,[1],0.87 (inactive)
same,inhibition,[2],-3.71% (inactive)
same,inhibition,[3],-0.39% (inactive)
same,fluorescence ratio,[4],0.98 (inactive)
same,z-score,[5],-0.575 (inactive)
same,mean signal,[6],268 (inactive)
same,z-score,[7]; [11],-0.41 (inactive) and -0.106 (inactive)
same,z-score,[7]; [12],-0.367 and -0.604
same,z-score,[8],0.265 (inactive) and 0.315 (inactive)
CC1(C)O[C@@H]2C[C@H]3[C@@H]4C[C@H](F)C5=CC(=O)C=CC5(C)[C@@]4(F)[C@@H](O)CC3(C)C2(C(=O)CO)O1 (stereo partly specified),mean signal,[6],256 (inactive)
CC(=O)OCC(=O)[C@@]1(O)CC[C@H]2[C@@H]3CCC4=CC(=O)C=CC4(C)[C@H]3[C@@H](O)CC21C (stereo partly specified),mean signal,[6],224 (inactive)
CC(C)C[C@H](NC(=O)[C@@H](COC(C)(C)C)NC(=O)[C@H](Cc1ccc(O)cc1)NC(=O)[C@H](CO)NC(=O)[C@H](Cc1c[nH]c2ccccc12)NC(=O)[C@H](Cc1cnc[nH]1)NC(=O)[C@H]1CCC(=O)N1)C(=O)N[C@H](CCCN=C(N)N)C(=O)N1CCC[C@@H]1C(=O)NNC(N)=O,mean signal,[6],236 (inactive)
CN1CCN(c2nc3cc(C(F)(F)F)ccc3n3cccc23)CC1,parasite load remaining,[9],58.1% (inactive)
same,viability,[9],68%
same,fluorescence ratio,[1],0.95 (inactive)
same,inhibition,[2],-10.7% (inactive)
same,inhibition,[3],1.97% (inactive)
same,fluorescence ratio,[4],0.95 (inactive)
same,z-score,[5],-0.53 (inactive)
same,mean signal,[6],175 (inactive)
same,fold change,[10]; [13],1 (inactive) and 0.87 (inactive)
same,fold change,[10]; [14],1.47 and 0.615
same,cell count,[10]; [15],7250 and 7950
same,cell count,[10]; [16],7230 and 9140
same,z-score,[8],-0.85 (inactive) and -1.01 (inactive)
CCOC(=O)C1(CCCCCCOc2ccc(Cl)cc2)CO1 (stereo unspecified),parasite load remaining,[9],85.5% (inactive)
same,viability,[9],89%
same,fluorescence ratio,[1],1.01 (inactive)
same,inhibition,[2],1.98% (inactive)
same,inhibition,[3],-2.41% (inactive)
same,fluorescence ratio,[4],0.93 (inactive)
same,z-score,[5],-0.326 (inactive)
same,mean signal,[6],266 (inactive)
same,fold change,[10]; [13],0.886 (inactive)
same,fold change,[10]; [14],1.28
same,cell count,[10]; [15],7740
same,cell count,[10]; [16],8740
same,z-score,[8],0.13 (inactive)
CC(=O)OCC(=O)[C@@]1(O)CC[C@H]2[C@@H]3CCC4=CC(=O)CCC4(C)[C@H]3C(=O)CC21C (stereo partly specified),mean signal,[6],237 (inactive)
CC[C@]1(O)CC2CN(CCc3c([nH]c4ccccc34)[C@@](C(=O)OC)(c3cc4c(cc3OC)N(C=O)[C@H]3[C@@](O)(C(=O)OC)[C@H](OC(C)=O)[C@]5(CC)C=CCN6CC[C@]43[C@@H]65)C2)C1 (stereo partly specified),parasite load remaining,[9],70.4% (inactive) and 43.2% (inactive)
same,viability,[9],103% and 123%
same,fluorescence ratio,[1],0.94 (inactive)
same,inhibition,[2],-2.84% (inactive)
same,inhibition,[3],0.39% (inactive)
same,fluorescence ratio,[4],0.92 (inactive)
same,outcome,[5],inactive
same,mean signal,[6],261 (inactive)
same,fold change,[10]; [13],0.983 (inactive)
same,fold change,[10]; [14],2.57
same,cell count,[10]; [15],1600
same,cell count,[10]; [16],1630
C#C[C@]1(O)CC[C@H]2[C@@H]3CCC4=CC(=O)CC[C@@H]4[C@H]3CCC21C (stereo partly specified),mean signal,[6],236 (inactive)
COCC1=C(C(=O)OC(C)OC(=O)OC(C)C)N2C(=O)[C@@H](NC(=O)/C(=N\OC)c3csc(N)n3)[C@H]2SC1 (stereo partly specified),outcome,[5],inactive
same,mean signal,[6],270 (inactive)
same,z-score,[7]; [11],-0.0637 (inactive)
same,z-score,[7]; [12],-0.177
